According to PubChem BioAssay:
The source made the active and inactive calls.

Tests used:
[1] = system: Plasmodium falciparum Sir2 (PF13_0152, Sir2A); assay: Plasmodium falciparum Sir2A binding compounds – biochemical, small-molecule microarray, 635 nm fluorescence, primary screen (AID 1098); conditions: fluorescence 635 nm, higher = more signal;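 further: score merges spot fluorescence intensity with its signal-to-noise ratio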
[2] = probe aDKK1 binding to arrayed compounds – biochemical, biotinylated probe, 635/667 nm fluorescence, primary screen (AID 1099); conditions: small-molecule microarray, higher = more signal;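 further: score merges 667nm spot fluorescence with signal to noise across triplicate slides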
[3] = probe aCHRDL2 binding to arrayed compounds – biochemical, biotinylated probe, 635/667 nm fluorescence, primary screen (AID 1100); conditions: small-molecule microarray, higher = more signal
[4] = change in splice reporter luminescence, either direction, cell-based, HEK293, spliceosome inhibition project, primary screen (AID 1101); conditions: HEK293 splicing luciferase reporter, 24 h, higher = more signal, called active from +8 up or from −8 down;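 further: HEK293 cells carrying a splicing-competent luciferase reporter gene; test concentration not given here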
[5] = biological target: Fibroblast growth factor 10 (Homo sapiens) (UniProt O15520); assay: compounds binding fibroblast growth factor 10 – biochemical, small-molecule microarray, 635 nm fluorescence, primary screen (AID 1102); conditions: FGF10 binding, fluorescence 635 nm, higher = more signal
Sequence of Fibroblast growth factor 10 (Homo sapiens) (O15520 whole entry, looked up): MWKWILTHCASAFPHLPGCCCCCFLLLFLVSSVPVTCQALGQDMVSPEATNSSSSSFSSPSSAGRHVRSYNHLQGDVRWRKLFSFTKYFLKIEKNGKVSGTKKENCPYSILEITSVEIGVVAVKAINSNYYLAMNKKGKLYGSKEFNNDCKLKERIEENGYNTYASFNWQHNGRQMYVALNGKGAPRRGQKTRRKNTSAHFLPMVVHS

[6] = system: glycogen synthase kinase-3 (GSK3A per assay name; protocol says GSK3B); assay: compounds binding glycogen synthase kinase-3 – biochemical, small-molecule microarray, 635 nm fluorescence, GSK3A, primary screen (AID 1103); conditions: fluorescence 635 nm, higher = more signal; further: the record names both GSK3A and GSK3B
[7] = biological target: Epidermal growth factor receptor (Homo sapiens) (UniProt P00533); assay: compounds binding epidermal growth factor receptor – biochemical, small-molecule microarray, 635 nm fluorescence, primary screen (AID 1104); conditions: EGFR binding, higher = more signal;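 further: score merges 667 nm emission intensity with spot signal to noise over triplicate slides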
Sequence of Epidermal growth factor receptor (Homo sapiens) (P00533 whole entry, looked up): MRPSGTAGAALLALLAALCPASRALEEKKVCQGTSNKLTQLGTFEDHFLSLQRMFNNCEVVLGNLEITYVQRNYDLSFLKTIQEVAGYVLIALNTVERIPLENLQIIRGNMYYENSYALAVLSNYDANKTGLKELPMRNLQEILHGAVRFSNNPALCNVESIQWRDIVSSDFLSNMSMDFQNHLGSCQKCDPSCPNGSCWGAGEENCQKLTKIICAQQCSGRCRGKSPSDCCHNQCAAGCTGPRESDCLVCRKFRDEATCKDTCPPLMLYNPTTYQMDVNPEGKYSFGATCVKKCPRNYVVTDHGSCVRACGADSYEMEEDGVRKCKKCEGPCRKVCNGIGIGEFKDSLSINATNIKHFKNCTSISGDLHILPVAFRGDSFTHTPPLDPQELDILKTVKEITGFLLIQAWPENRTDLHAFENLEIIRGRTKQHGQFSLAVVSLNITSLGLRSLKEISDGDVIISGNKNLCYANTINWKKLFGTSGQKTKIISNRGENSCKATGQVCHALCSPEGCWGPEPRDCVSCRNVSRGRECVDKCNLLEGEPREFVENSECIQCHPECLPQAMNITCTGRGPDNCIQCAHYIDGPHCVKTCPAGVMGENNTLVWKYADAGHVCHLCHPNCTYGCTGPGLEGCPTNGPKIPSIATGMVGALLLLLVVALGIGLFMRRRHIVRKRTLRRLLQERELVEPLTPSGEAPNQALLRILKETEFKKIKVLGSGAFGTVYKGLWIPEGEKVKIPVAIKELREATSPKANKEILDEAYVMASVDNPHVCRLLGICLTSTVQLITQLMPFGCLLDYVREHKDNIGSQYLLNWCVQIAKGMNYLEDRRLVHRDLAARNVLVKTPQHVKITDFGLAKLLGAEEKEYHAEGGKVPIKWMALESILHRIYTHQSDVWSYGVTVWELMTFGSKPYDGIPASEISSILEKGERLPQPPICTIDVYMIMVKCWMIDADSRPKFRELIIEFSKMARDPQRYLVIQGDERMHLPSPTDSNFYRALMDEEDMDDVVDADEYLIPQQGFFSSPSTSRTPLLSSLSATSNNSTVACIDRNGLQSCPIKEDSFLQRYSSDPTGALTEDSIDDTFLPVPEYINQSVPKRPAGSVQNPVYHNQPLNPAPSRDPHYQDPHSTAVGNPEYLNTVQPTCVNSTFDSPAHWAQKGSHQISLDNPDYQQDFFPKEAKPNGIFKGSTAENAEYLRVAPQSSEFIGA

[8] = biological target: Follistatin-related protein 3 (Homo sapiens) (UniProt O95633); assay: compounds binding follistatin-related protein 3 – biochemical, small-molecule microarray, 635 nm fluorescence, primary screen (AID 1105); conditions: FSTL3 binding, higher = more signal;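 further: score merges emission near 667 nm and signal to noise per printed spot across three slides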
Sequence of Follistatin-related protein 3 (Homo sapiens) (O95633 whole entry, looked up): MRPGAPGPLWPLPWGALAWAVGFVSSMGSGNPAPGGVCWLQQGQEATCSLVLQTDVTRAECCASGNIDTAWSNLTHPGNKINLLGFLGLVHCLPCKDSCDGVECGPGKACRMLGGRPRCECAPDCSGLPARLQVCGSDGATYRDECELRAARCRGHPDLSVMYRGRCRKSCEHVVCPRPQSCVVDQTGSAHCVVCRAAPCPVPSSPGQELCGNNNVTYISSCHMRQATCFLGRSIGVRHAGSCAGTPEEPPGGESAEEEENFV

[9] = biological target: Dickkopf-related protein 1 (Homo sapiens) (UniProt O94907); assay: small molecules binding DKK1 protein – biochemical, small-molecule microarray, 635 nm fluorescence scan, primary screen (AID 1106); conditions: higher = more signal;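 further: score merges emission near 667 nm with signal to noise over three replicate slides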
Sequence of Dickkopf-related protein 1 (Homo sapiens) (O94907 whole entry, looked up): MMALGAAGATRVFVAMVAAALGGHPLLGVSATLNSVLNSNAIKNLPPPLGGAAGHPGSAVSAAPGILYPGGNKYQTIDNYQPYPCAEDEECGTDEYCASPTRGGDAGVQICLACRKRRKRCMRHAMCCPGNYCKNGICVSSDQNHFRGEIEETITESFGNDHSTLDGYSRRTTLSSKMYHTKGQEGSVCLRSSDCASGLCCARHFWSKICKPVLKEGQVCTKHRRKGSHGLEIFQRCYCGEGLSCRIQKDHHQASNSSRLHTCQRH

[10] = system: Inhibin beta A chain (activin A); assay: small molecules binding activin A – biochemical, small-molecule microarray, 635 nm fluorescence scan, primary screen (AID 1107); conditions: INHBA, higher = more signal;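 further: mouse activin A protein probed at 4.33 µg/mL on printed slides; score merges bound-protein fluorescence near 667 nm with spot signal-to-noise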
[11] = system: Human papillomavirus type 1a protein E7 (residues 44-93); assay: small molecules binding HPV E7 44-93 – biochemical, small-molecule microarray, residues 44-93, 635 nm fluorescence, primary screen (AID 1108); conditions: fluorescence 635 nm, higher = more signal;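 further: E7 fragment applied at 1 µg/mL in TBST for 1 h at 4 C; score combines spot fluorescence with its signal to noise ratio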
[12] = hepatitis C replication reporter changes, two-sided – Huh7 cells, luciferase reporter, HCV replication inhibitor project, primary screen (AID 1109); conditions: Huh7 HCV replicon luciferase reporter, 48 h; higher = more signal;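 further: huh7 hepatoma cells harbouring a luciferase neomycin HCV replicon reporter; luciferase luminescence as measure of HCV replicon replication; test concentration not given here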
[13] = biological target: Left-right determination factor 2 (Homo sapiens) (UniProt O00292); assay: small molecules binding LEFTY2 protein – biochemical, small-molecule microarray, 635 nm fluorescence scan, primary screen (AID 1110); conditions: higher = more signal
Sequence of Left-right determination factor 2 (Homo sapiens) (O00292 whole entry, looked up): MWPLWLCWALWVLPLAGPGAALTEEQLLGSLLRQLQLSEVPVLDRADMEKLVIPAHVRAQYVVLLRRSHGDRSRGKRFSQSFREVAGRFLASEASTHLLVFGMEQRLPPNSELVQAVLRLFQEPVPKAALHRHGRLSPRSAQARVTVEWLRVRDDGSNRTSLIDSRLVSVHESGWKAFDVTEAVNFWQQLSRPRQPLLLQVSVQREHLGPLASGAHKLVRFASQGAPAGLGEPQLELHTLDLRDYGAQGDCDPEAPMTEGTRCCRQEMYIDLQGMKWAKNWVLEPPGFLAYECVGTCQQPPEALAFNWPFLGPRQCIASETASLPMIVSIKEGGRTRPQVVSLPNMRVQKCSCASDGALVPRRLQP

[14] = biological target: Calmodulin-1 (Homo sapiens) (UniProt P0DP23); assay: small molecules binding calmodulin-1 with EGTA – biochemical, small-molecule microarray, Cy5-labelled CALM1, profiling panel (AID 1111); conditions: Cy5-CALM1 binding fluorescence, higher = more signal;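 further: labelled calmodulin applied in Tris saline Tween buffer holding calcium plus EGTA and DTT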
[15] = biological target: Calmodulin-1 (Homo sapiens) (UniProt P0DP23); assay: small molecules binding Ca-loaded calmodulin-1 – biochemical, small-molecule microarray, Cy5-labelled CALM1, plus calcium, artefact control for SMM control-protein annotation, profiling panel (AID 1112); conditions: Cy5-CALM1 binding fluorescence, higher = more signal;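 further: score merges spot fluorescence with signal to noise from triplicate slides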
[16] = probe aWnt5a binding to arrayed compounds – biochemical, biotinylated probe, 635/667 nm fluorescence, primary screen (AID 1113); conditions: small-molecule microarray, higher = more signal;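 further: score merges 667 nm fluorescence intensity with signal-to-noise per printed feature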
[17] = probe aShh binding to arrayed compounds – biochemical, biotinylated probe, 635/667 nm fluorescence, primary screen (AID 1114); conditions: small-molecule microarray, higher = more signal;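 further: probe is biotin-labelled aShh protein from a stem cell growth factor screen; measures binding of labelled protein to compounds printed on the slide; score merges feature fluorescence at 667 nm with signal-to-noise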
[18] = probe aNog binding to arrayed compounds – biochemical, biotinylated probe, 635/667 nm fluorescence, primary screen (AID 1115); conditions: small-molecule microarray, higher = more signal;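 further: probe is biotinylated aNog protein used at 0.15 µg/mL for 1 h at 4 C; z-score combines 667 nm fluorescence of each spot with its signal to noise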
[19] = biological target: Torsin-1A-interacting protein 1 (Homo sapiens) (UniProt Q5JTV8); assay: compound microarray binding of lysate hLAP1 – cell lysate, small-molecule microarray, COS7 lysate, 635/667 nm fluorescence, primary screen (AID 1116); conditions: 635 nm fluorescence, higher = more signal
Sequence of Torsin-1A-interacting protein 1 (Homo sapiens) (Q5JTV8 whole entry, looked up): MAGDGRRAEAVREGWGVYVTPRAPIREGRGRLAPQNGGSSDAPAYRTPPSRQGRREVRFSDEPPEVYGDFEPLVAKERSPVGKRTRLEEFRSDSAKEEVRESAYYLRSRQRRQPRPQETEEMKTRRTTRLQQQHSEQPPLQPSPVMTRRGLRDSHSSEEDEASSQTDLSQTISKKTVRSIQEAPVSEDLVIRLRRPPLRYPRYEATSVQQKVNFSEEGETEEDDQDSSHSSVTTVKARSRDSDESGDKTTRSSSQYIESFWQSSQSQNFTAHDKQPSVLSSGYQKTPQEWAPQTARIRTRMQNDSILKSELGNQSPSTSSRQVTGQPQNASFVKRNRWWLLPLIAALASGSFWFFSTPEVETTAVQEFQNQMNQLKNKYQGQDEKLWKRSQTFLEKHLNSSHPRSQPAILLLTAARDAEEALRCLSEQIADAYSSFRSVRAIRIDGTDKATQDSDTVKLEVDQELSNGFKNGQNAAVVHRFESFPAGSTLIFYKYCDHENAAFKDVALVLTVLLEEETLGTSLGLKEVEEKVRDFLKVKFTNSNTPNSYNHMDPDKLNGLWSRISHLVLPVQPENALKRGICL

[20] = biological target: Alpha-bungarotoxin (Bungarus multicinctus) (UniProt P60615); assay: compounds binding labelled alpha-BTX control protein – biochemical, small-molecule microarray, Alexa647 label, 635/667 nm fluorescence, artefact control for SMM control protein annotation, profiling panel (AID 1117); conditions: alpha-BTX-A647 binding fluorescence, higher = more signal
Sequence of Alpha-bungarotoxin (Bungarus multicinctus) (P60615 whole entry, looked up): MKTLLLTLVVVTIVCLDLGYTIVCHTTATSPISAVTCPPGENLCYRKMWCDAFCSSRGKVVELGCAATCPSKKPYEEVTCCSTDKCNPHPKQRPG

C=C(C)c1cc2c(c(CCCCCC)n1)[Si](C(C)C)(C(C)C)OC2
composite z-score [1]: -0.491
composite z-score [2]: -0.304
composite z-score [3]: 0.149
z-score [4]: -0.392 (inactive)
composite z-score [5]: -1.04
composite z-score [6]: -1.18
composite z-score [7]: -1.01
composite z-score [8]: -1.24
composite z-score [9]: -1.31
composite z-score [10]: 0.138
composite z-score [11]: -1.01
z-score [12]: -0.35
composite z-score [13]: -1.08
composite z-score [14]: -0.689
composite z-score [15]: 0.603
composite z-score [16]: -0.145
composite z-score [17]: -0.123
composite z-score [18]: -0.295
composite z-score [19]: -1.07
composite z-score [20]: -0.676

COc1ccc([Si](C)(C)[C@@H]2[C@@H](CC(=O)N(CCO)Cc3ccccc3)O[C@]3(C(=O)N(Cc4cccc(N5C(=O)c6cccc7cccc5c67)c4)c4ccccc43)[C@H]2C)cc1
composite z-score [1]: 1.5
composite z-score [2]: -0.277
composite z-score [3]: 0.246
z-score [4]: -1.11 (inactive)
composite z-score [5]: 0.0691
composite z-score [6]: -0.727
composite z-score [7]: 0.412
composite z-score [8]: 1.4
composite z-score [9]: 0.816
composite z-score [10]: 0.539
composite z-score [11]: -0.726
z-score [12]: -3.94
composite z-score [13]: 0.882
composite z-score [14]: 0.222
composite z-score [15]: 0.234
composite z-score [16]: -0.1
composite z-score [17]: -0.209
composite z-score [18]: -0.424
composite z-score [19]: 0.566
composite z-score [20]: 0.389

C[N+](C)(C)CCCC[C@@H]1NC(=O)[C@H]2C[C@@H](C(=O)NCCCCCCN)[C@@H](c3ccc(O)cc3)N2C1=O
composite z-score [1]: 1.38
composite z-score [2]: 0.608
composite z-score [3]: 0.659
z-score [4]: 0.587 (inactive)
composite z-score [5]: 0.687
composite z-score [6]: 1.3
composite z-score [7]: -0.397
composite z-score [8]: -0.0878
composite z-score [9]: 0.0717
composite z-score [10]: -0.695
composite z-score [11]: 1.17
z-score [12]: -0.481
composite z-score [13]: 0.0608
composite z-score [14]: 0.756
composite z-score [15]: 0.342
composite z-score [16]: 0.127
composite z-score [17]: 0.541
composite z-score [18]: 0.0561
composite z-score [19]: 0.567
composite z-score [20]: 0.925

CCOC(=O)C[C@H]1[C@H](OC(=O)c2cc3ccccc3oc2=O)[C@@H](NC(=O)c2ccc(-c3ccccc3)cc2)c2cc(OCCCO)ccc2N1C(=O)c1ccccc1
composite z-score [1]: 1.17
composite z-score [2]: -0.24
composite z-score [3]: -0.466
z-score [4]: -1.38 (inactive)
composite z-score [5]: 1.02
composite z-score [6]: 1.04
composite z-score [7]: 0.613
composite z-score [8]: 1.05
composite z-score [9]: 1.22
composite z-score [10]: 0.479
composite z-score [11]: 1.4
z-score [12]: -0.659
composite z-score [13]: 1.16
composite z-score [14]: 0.536
composite z-score [15]: -0.15
composite z-score [16]: -0.0203
composite z-score [17]: 0.199
composite z-score [18]: 0.161
composite z-score [19]: 0.959
composite z-score [20]: 0.727

COc1ccc(CCNC(=O)[C@@]2(Sc3ccc(C)cc3)CC(=O)N(C3Cc4ccccc4C3)[C@@H]2c2ccc(CO)cc2)cc1
composite z-score [1]: 0.672
composite z-score [2]: 0.167
composite z-score [3]: -0.0208
z-score [4]: -1.67 (inactive)
composite z-score [5]: 1.78
composite z-score [6]: 1.27
composite z-score [7]: 0.494
composite z-score [8]: 1.51
composite z-score [9]: 2.06
composite z-score [10]: 1.23
composite z-score [11]: 1.42
z-score [12]: -3.04
composite z-score [13]: 1.25
composite z-score [14]: 1.07
composite z-score [15]: 0.616
composite z-score [16]: 0.0799
composite z-score [17]: 0.171
composite z-score [18]: 0.557
composite z-score [19]: 2.01
composite z-score [20]: 0.535
